Screens (PubChem BioAssay)
The list is not random: actives were taken first. Their share in the collection is about 4.1%.
BoNT-A LC inh2 – inhibitors of Botulinum neurotoxin A light chain protease | inhibition, % at 10 µM | hit rate 0.17% among 360,000 | multiplex microsphere protease substrate cleavage, flow cytometry
Anthrax LF prot – inhibitors of Bacillus anthracis lethal factor protease | multiplex microsphere protease cleavage assay, LF | inhibition, % at 10 µM | hit rate 0.12% among 360,000 | P15917
DUSP3 inh – DUSP3 (human) phosphatase inhibition. P51452. recombinant VHR phosphatase, pNPP absorbance. inhibition, % at 13.3 µM. hit rate 0.52% among 290,000; in the data active = inhibition above about 50%
Target sequence (P51452 whole entry, looked up): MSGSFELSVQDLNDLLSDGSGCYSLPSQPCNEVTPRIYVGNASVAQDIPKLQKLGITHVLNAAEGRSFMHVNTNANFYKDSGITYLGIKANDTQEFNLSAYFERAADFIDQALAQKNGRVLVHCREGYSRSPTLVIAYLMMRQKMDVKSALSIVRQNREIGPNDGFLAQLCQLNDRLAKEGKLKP
MazEF act – increases E. coli MazEF RNase cleavage of RNA; P0AE70; FAM/BHQ RNA-DNA oligo cleavage fluorescence, 5 h; activation, % at 20 µM; hit rate 0.32% among 350,000; AID 504720; in the data active = activation above about 50%
Target sequence (P0AE70 whole entry, looked up): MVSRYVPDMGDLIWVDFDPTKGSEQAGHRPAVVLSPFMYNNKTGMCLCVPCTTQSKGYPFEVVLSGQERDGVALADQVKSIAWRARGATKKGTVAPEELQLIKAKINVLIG
Bead autofluor – compound fluorescence in toxin protease inhibitor counterscreen | fluorescence intensity (test concentration not listed) | compound autofluorescence counterscreen, microsphere flow cytometry; hits give high values | AID 624483 | hit rate 3.1% among 360,000; in the data active = fluorescence intensity above about 16000; inconclusive = no clear call, values can overlap the other calls
BoNT-F LC inh – inhibitors of Botulinum neurotoxin F light chain protease; inhibition, % at 10 µM; hit rate 0.22% among 360,000; Multiplex microsphere protease cleavage assay, flow cytometry; in the data active = inhibition above about 35%, passing the limit was not always enough; inconclusive = no clear call, values can overlap the other calls
Each line names hits and unclear results; the compound was inactive in the other large screens. Cut-off read from the data, not from the text of the source, unless noted: active = inhibition above about 30%; inconclusive = no clear call, values can overlap the other calls; inactive = below that.

COC(=O)[C@@]12CCCCN1[C@H](c1ccc(-c3ccc(C(C)=O)cc3)c(OC)c1)[C@@H]1C(=O)N(C)C(=O)[C@@H]12	none (no result: DUSP3 inh)
COc1ccc(S(=O)(=O)NCc2ccccc2)cc1	Bead autofluor 21265
COc1ccc(NC(=O)CCC(=O)OC(C(=O)c2ccccc2)c2ccccc2)cc1 (configuration not stated)	Bead autofluor 20295
O=S(=O)(/N=C(/c1ccccc1)N1CCCCCC1)c1ccccc1	none
CSc1ncc(Cl)c(C(=O)Nc2nnc(SC)s2)n1	none
COc1ccc(-c2nc3nc(C)cc(=O)n3[nH]2)cc1	none
CCOc1ccccc1N=Nc1c(C)[nH]n(C(N)=S)c1=O	BoNT-F LC inh 56.5
C/C(=C1/SC(=S)N(CCC(=O)O)C1=O)c1ccc(O)cc1	none
COc1ccc(CN2CCCC(C(=O)c3ccc(Cl)cc3)C2)c(O)c1 (configuration not stated)	BoNT-F LC inh 34.9
Cc1cc(Cl)ccc1OCCCC(=O)N1CCN(S(=O)(=O)c2ccccc2)CC1	none (no result: DUSP3 inh)
Cn1c2ccc(F)cc2c2ncn(CCCN(CCO)CCO)c(=O)c21	Bead autofluor 21356
O=C(CCC(=O)c1cccs1)NCc1ccc(Cl)cc1	none
CCCCn1c(O)c(C(CC)=NCc2cccnc2)c(=O)[nH]c1=O	Bead autofluor 22114
N#CC1=C(N)Oc2c(ccc3ccccc23)C1c1cccs1 (configuration not stated)	MazEF act 59 (no result: BoNT-A LC inh2, Anthrax LF prot, Bead autofluor, BoNT-F LC inh)
CCn1c(=O)n(CC(=O)N2CC(C)CC(C)C2)c(=O)c2ccccc21 (configuration not stated)	Bead autofluor 20034
Cc1ccc(S(=O)(=O)CC2CSc3nc4ccccc4n32)cc1 (configuration not stated)	none
CCOc1cc(CNn2cnnc2)ccc1OCC(=O)NC1CCCCC1	Bead autofluor 21782
O=c1[nH]oc2cc(Cl)ccc12	none
CC(=O)c1c(N2CCN(c3ccccc3)CC2)nc(=S)n(-c2ccccc2)c1C	none
Cc1ccccc1N(CC(=O)NC1CCCC1)C(=O)CS(=O)CC(=O)Nc1ccc2c(c1)OCO2 (configuration not stated)	Bead autofluor 20092
CCOc1ccc(CN2CCSCC2)cc1	none
CC(C)c1nnc(NC(=O)C2CCCN2C(=O)Nc2cccc(Cl)c2)s1 (configuration not stated)	none
O=C(OCC(=O)N1CCc2ccccc2C1)c1cccnc1Cl	none
CC1=C(C(=O)Nc2ccccc2C)C2(CCCC2)C(C(N)=O)C(=O)N1 (configuration not stated)	Bead autofluor 19911
CC1CN(C(=O)c2cc3cc(F)ccc3[nH]2)CC(C)O1 (configuration not stated)	DUSP3 inh 53.0
Cc1nc(N)sc1-c1csc(Nc2ccccn2)n1	none
COCc1c(C(=O)OC)nnn1-c1ccccc1	BoNT-A LC inh2 inconclusive, Bead autofluor 22960
COc1ccc(C)cc1NC(=O)CN1C(=O)C(=O)N(C2CCCC2)C1=O	none (no result: DUSP3 inh)
CC(=O)c1ccc(Sc2ccccc2)cc1	Bead autofluor 22491
COc1ccc(C(=O)CN(CCC(=O)O)S(=O)(=O)c2ccc([N+](=O)[O-])cc2)cc1	none (no result: DUSP3 inh)
Cc1ccc(-c2nc(S(=O)(=O)c3ccc(C)cc3)c(SCC(N)=O)o2)cc1	Bead autofluor 16360
Cc1ccc(SC(C)C(=O)Nc2ccncc2)cc1 (configuration not stated)	Bead autofluor 22693
Cc1cccc(C)c1NC(=O)CSc1nnnn1C	none
CC1CCN(C(=O)CCc2nc3cc(S(=O)(=O)N(C)C)ccc3n2C)CC1	BoNT-A LC inh2 inconclusive, Bead autofluor 20932
COc1ccc(NC(=O)CCNC(=O)C2CCN(S(=O)(=O)c3ccccc3)CC2)cc1OC	none (no result: DUSP3 inh)
Cc1ccc(-n2cnc(=O)c3cccnc32)cc1	none
O=C(NCC1CCCO1)c1cccs1 (configuration not stated)	BoNT-A LC inh2 inconclusive, Bead autofluor 17278
O=C(C1CCN(S(=O)(=O)N2CCOCC2)CC1)N1CCC2(CC1)OCCO2	Bead autofluor 22049
Cc1ccc(NC(=O)c2ccc(OCc3c(C)noc3C)cc2)cc1	none (no result: BoNT-A LC inh2, Anthrax LF prot, MazEF act, Bead autofluor, BoNT-F LC inh)
c1cn2c(-c3ccc(N4CCOCC4)cc3)cncc2n1	none (no result: DUSP3 inh, MazEF act)
Cc1cc2oc(=O)cc(CN3CCN(C/C=C/c4ccccc4)CC3)c2cc1O	Bead autofluor 23462 (no result: MazEF act)
CC[n+]1c(/C=C/C=C/N(C(C)=O)c2ccccc2)sc2ccccc21	BoNT-A LC inh2 inconclusive, Anthrax LF prot inconclusive, MazEF act 154.0, BoNT-F LC inh inconclusive
COc1ccc(OC)c(CCNC(=O)CCC(=O)N2CCOc3ccc(C)cc32)c1	none
CC1(C)NC(=O)N(CCCCOc2ccc3ccccc3c2Cl)C1=O	Bead autofluor 24165
O=C(Oc1ccc(N(Cc2cccs2)C2=NS(=O)(=O)c3ccccc32)cc1)c1ccccc1	BoNT-A LC inh2 inconclusive, Bead autofluor 23485
O=C(CCCCCn1c(=S)[nH]c2cc3c(cc2c1=O)OCO3)N1CCN(Cc2ccccc2)CC1	none
O=C(Oc1ccc2c(c1)OCO2)c1cc2c(s1)CCC2	BoNT-F LC inh 53.7
O=[N+]([O-])c1cc(/C=N\Nc2nc(-c3ccccc3)cs2)ccc1O	none
CCCN1C(=O)c2ccc(C(=O)NCc3ccco3)cc2C1=O	BoNT-A LC inh2 inconclusive, Bead autofluor 23188
CN(C(=O)/C(N=Nc1cccc(C(F)(F)F)c1)=C(\O)C(F)(F)F)c1ccccc1	Bead autofluor 16687
CCCCNC(=O)CSc1nc2ccccc2c(=O)n1CCNC(C)=O	none
Cc1occc1-c1n[nH]c(=S)n1CC(C)C	Bead autofluor 23617
CCOC(=O)c1[nH]c2ccc(Cl)cc2c1NC(=O)c1nonc1C	Bead autofluor 23712
Cc1onc(-c2ccccc2Cl)c1C(=O)NCC(=O)O	none
COc1ccc(OC)c(S(=O)(=O)N2CCN(c3ccccc3)CC2)c1	BoNT-F LC inh inconclusive
CCc1ccc(CCC(=O)Nc2nnc(CC)s2)o1	Bead autofluor 16177
O=C(NCCCn1ccnc1)c1ccc(Br)cc1	none
C/C(CC(=O)NCc1ccco1)=N\NC(=O)Cc1cccc2ccccc12	none
Cc1cc(OC(=O)N(C)C)nc(SCc2c(Cl)cccc2Cl)n1	none
CC(C)(C)n1nnnc1C(c1ccccc1OC(F)(F)F)N1CCN(C/C=C/c2ccccc2)CC1 (configuration not stated)	none (no result: DUSP3 inh, MazEF act)
COc1cccc(C(=O)NCCN2CCN(c3ccccc3)CC2)c1	BoNT-F LC inh inconclusive
CC1CN(C2=NC(=O)/C(=C3/C(=O)N(Cc4ccc(F)cc4)c4ccccc43)S2)CC(C)O1 (configuration not stated)	BoNT-A LC inh2 inconclusive, Anthrax LF prot 32, BoNT-F LC inh inconclusive
